In the supplement of paper PMC4954754:
± gives the uncertainty stated by the source.

These compounds were tested on HEK293T-Rex XBP1-RLuc (assay: XBP1-RLuc splicing reporter activation, triplicate, relative to 500 nM thapsigargin (% of thapsigargin); higher = stronger IRE1/XBP1s reporter activation). Conditions: 6.8 µM; 18 h; screen: confirmation.
Procedure: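 HEK293T-Rex cells stably expressing the ERSE-firefly luciferase (BiP promoter, ATF6-preferring) or XBP1-splicing Renilla luciferase (IRE1/XBP1s) reporter, 1536-well plates, compound at 6.8 µM for 18 hr at 37 °C; luminescence read […] and expressed as % activation = 100*(compound - median DMSO)/(median 500 nM thapsigargin - median DMSO). Primary screen was single-pass; confirmation screen in triplicate (mean ± SD).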

| Compound | XBP1-RLuc splicing reporter activation |
| --- | --- |
| O=C(N/N=C/c1ccc(O)c(O)c1)c1ccc(Br)cc1 | 20.9 ± 0.79 |
| C/C(=N\NC(=O)c1n[nH]c2c1CCCC2)c1ccc2ccccc2c1 | 1.43 ± 0.96 |
| Nc1ccc2nc(-c3ccc(Cl)cc3)[nH]c2c1 | 8.9 ± 0.25 |
| COc1ccc(/C=N/c2sc3c(c2C(N)=O)CCCC3)cc1 | 2.45 ± 0.41 |
| O=C(N/N=C\C(Cl)=C\c1ccccc1)c1n[nH]c2c1CCCC2 | 6.87 ± 1.5 |
| Cc1ccn2cc(-c3ccc(O)c(O)c3)nc2c1 | 17.8 ± 5 |
| C=CCNC(=O)c1cc(-c2ccc(F)cc2)on1 | 1.92 ± 2.1 |
| COc1ccccc1OCC(=O)Nc1cc(C)ccc1O | 19.6 ± 1.9 |
| Cc1ccc(O)c(NC(=O)c2cc(-c3cccs3)on2)c1 | 22.7 ± 1.2 |
| Cc1cc(C)c(OCC(=O)N/N=C/c2ccc(O)c(O)c2)c(Br)c1 | 17.1 ± 1.1 |
| N#Cc1c(NC(=O)c2ccc3ncsc3c2)sc2c1CCC2 | 1.45 ± 1.6 |
| O=C(N/N=C/c1ccc2c(c1)OCO2)c1cccc(F)c1 | 1.67 ± 0.99 |
| CCN1C(=O)/C(=C\c2ccc(O)cc2O)SC1=S | 13.6 ± 1.7 |
| CCN(CC)c1ccc2cc(-c3nc4ccccc4n3C)c(=O)oc2c1 | 9.31 ± 0.79 |
| CCCCCCc1ccc(-c2ncc(N)cn2)cc1 | 12.9 ± 0.42 |
| CCOc1cc(C2C(C(=O)OC3CCCCC3)=C(C)NC3=C2C(=O)CC(c2ccc(OC)cc2)C3)cc(Br)c1O (stereo not given) | 18.5 ± 2.8 |
| CN(C)c1ccc(/C=N/NC(=O)c2cccc(Br)c2)cc1 | 1.93 ± 3.2 |
| O=C1NC(=Nc2ccccc2)S/C1=C/c1ccc(O)c(O)c1 | 20.9 ± 2.1 |
| CCc1nc2sc(C(=O)c3ccccc3)c(N)c2cc1C | 2.72 ± 1.5 |
| COc1cccc(/C=N\NC(=O)c2n[nH]c3c2CCC3)c1 | 2.25 ± 1 |
